According to PubChem BioAssay AID1210 (NMMLSC, 2008):
The source made the active and inactive calls.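 How the source made its calls: active means blocks over 70% of labeled estradiol binding at 10 µM, or over a set limit at 100 nM; inactive means the rest.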

Target: Estrogen receptor beta (Homo sapiens) (UniProt Q92731)
Assay: ERbeta ligand binders by competition, primary screen, cell-based, Cos7 ERbeta-GFP, flow cytometry (AID 1210);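 further: 0% = DMSO vehicle wells and 100% = complete loss of labeled estradiol signal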
Conditions: fluorescent estrogen binding, stronger effect = higher value
[1] = ligand binding inhibition, at 0.1 µM

Sequence of Estrogen receptor beta (Homo sapiens) (Q92731 whole entry, looked up): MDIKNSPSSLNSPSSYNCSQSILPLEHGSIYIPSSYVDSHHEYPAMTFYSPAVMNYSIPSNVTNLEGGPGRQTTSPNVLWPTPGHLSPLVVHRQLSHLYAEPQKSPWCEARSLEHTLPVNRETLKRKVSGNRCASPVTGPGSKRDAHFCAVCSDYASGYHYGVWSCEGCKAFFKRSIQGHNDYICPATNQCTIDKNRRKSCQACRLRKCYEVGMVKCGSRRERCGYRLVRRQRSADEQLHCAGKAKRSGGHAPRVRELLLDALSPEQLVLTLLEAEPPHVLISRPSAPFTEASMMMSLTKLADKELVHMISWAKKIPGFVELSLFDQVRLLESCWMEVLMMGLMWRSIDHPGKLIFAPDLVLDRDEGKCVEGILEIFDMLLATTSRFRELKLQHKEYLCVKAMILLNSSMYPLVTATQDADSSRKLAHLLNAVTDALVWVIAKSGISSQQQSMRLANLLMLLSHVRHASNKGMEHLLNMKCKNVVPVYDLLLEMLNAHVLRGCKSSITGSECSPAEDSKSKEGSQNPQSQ

| SMILES | inhibition (at 10 µM) | inhibition [1] [%] |
| --- | --- | --- |
| Nc1ccc(N2CCN(C(=O)c3ccco3)CC2)cc1 | 49% (inactive) | 25 |
| Cc1ccc(-n2c(SCC(=O)NNC(=S)Nc3ccccc3)nc3ccccc3c2=O)cc1 | 34% (inactive) | 4 |
| CC(Cc1ccc(O)c(O)c1)C(C)Cc1ccc(O)c(O)c1 (stereo not given) | 65% (inactive) | 18 |
| Cc1ccc(-n2c(=O)c(C#N)cc3c(=O)n4cccc(C)c4nc32)cc1 | 72% (active) | 29 |
| Cc1[nH]c2ccc(-c3nnc(SCC(=O)c4ccccc4F)o3)cc2c1C | 18% (inactive) | 28 |
| O=c1cc(O)c2sc(Nc3ccc(F)cc3)nc2[nH]1 | 8% (inactive) | 9 |
| O=C(CSc1nc2ccccc2c(=O)[nH]1)c1ccc(O)c(O)c1 | 36% (inactive) | 14 |
| CC1(C)CC(=O)c2c(oc3cc(O)c(O)cc23)C1 | 11% (inactive) | 3 |
| CC(C)c1ccc2c(c1)[C@H]1OCC[C@H]1[C@@H](c1cccs1)N2 | 0% (inactive) | 36 |
| Cc1cc(NC(=O)CSc2cn(CCNC(=O)c3ccc(Cl)cc3)c3ccccc23)no1 | 11% (inactive) | 31 |
| Cn1cccc1/C=C1\SC(=O)N(c2ccc(O)cc2)C1=O | 31% (inactive) | 7 |
| N#CC1=C(N)OC2=C(CCC/C2=C/c2ccoc2)C1c1ccoc1 (stereo not given) | 20% (inactive) | 34 |
| COc1ccc(NC2=CC(c3cccc(OC)c3)N(c3ccc(OC)cc3)C2=O)cc1 (stereo not given) | 33% (inactive) | 25 |
| O=C(Nc1ccccc1[N+](=O)[O-])C1=C(O)CCn2c1nc1ccccc12 | 37% (inactive) | 46 |
| Cc1nn2cc(-c3ccc(N)cc3)nc2s1 | 23% (inactive) | 15 |
| Nc1ccc2nc(-c3ccc(Cl)cc3)[nH]c2c1 | 42% (inactive) | 16 |
| CCCSC1=N/C(=C\C=C\c2ccco2)C(=O)S1 | 47% (inactive) | 31 |
| CCOc1[nH]c(/N=C/c2ccco2)c(C#N)c1C#N | 35% (inactive) | 15 |
| O=c1oc2ccccc2n1CCn1c2ccccc2c2nc3ccccc3nc21 | 70% (inactive) | 18 |
| Cn1c(-c2ccc3nc(N)sc3c2)nc2cc(N)ccc21 | 68% (inactive) | 17 |
| CSc1nc2c(c(=O)[nH]1)C(c1cccs1)C1=C(CCCC1=O)N2 (stereo not given) | 71% (active) | 33 |
| CCOc1ccccc1N1CSC2=C(C#N)C(c3c(OC)ccc4ccccc34)CC(=O)N2C1 (stereo not given) | 35% (inactive) | 28 |

| SMILES | inhibition (at 10 µM) | inhibition [1] [%] |
| --- | --- | --- |
| COc1ccc(CNC(=O)c2cc(-c3cccs3)on2)cc1 | 39% (inactive) | 23 |
| Cc1nn(-c2ccccc2)c(Cl)c1/C=N/Nc1ccc(S(=O)(=O)Nc2ccccc2C(=O)O)cc1[N+](=O)[O-] | 15% (inactive) | 53 |
| CN1C(=O)CC(C(=O)O)SC1=Nc1cc(Cl)c(O)c(Cl)c1 (stereo not given) | 48% (inactive) | 14 |
| CCOc1ccc(C2C3=C(Nc4nc(N)[nH]c(=O)c42)c2ccccc2C3=O)cc1 (stereo not given) | 22% (inactive) | 39 |
| NNc1nc2sc3c(c2c(=O)[nH]1)CCc1ccccc1-3 | 23% (inactive) | 37 |
| Oc1ccc(C=Nc2ccc(N3CCOCC3)cc2)c(O)c1 | 51% (inactive) | 63 |
| COc1ccc(C2Nc3ccccc3C(=O)N2c2ccccc2)cc1Cn1cc([N+](=O)[O-])cn1 (stereo not given) | 26% (inactive) | 45 |
| COc1cccc2cc3c(=O)n(-c4ccccc4)nc-3oc12 | 70% (inactive) | 12 |
| COc1cc2c(cc1OC)C(Cc1ccc(O)cc1)NCC2 (stereo not given) | 23% (inactive) | 13 |
| COc1cc2c(cc1O)CC[n+]1cc3c(OC)c(OC)ccc3cc1-2 | 25% (inactive) | 23 |
| CCNC(=O)c1ccc2c(c1)C1C3CCC(C3)C1C(c1ccccc1)N2 (stereo not given) | 29% (inactive) | 58 |
| CC(=O)Nc1ccc(OC(=O)CC2SC(=O)NC2=O)cc1 (stereo not given) | 59% (active) | 66 |
| O=C(COC(=O)c1ccccc1Oc1ccccc1)NCc1ccco1 | 16% (inactive) | 65 |
| Cc1ccc(Oc2cc(N3CCOCC3)nc(-c3ccccc3)n2)cc1 | 35% (inactive) | 15 |
| Cc1ccc(C(=O)ONc2ccc(N=NC(=O)c3ccccc3O)cc2)cc1 | 58% (inactive) | 28 |
| CCCc1cc(-n2ccnc2)n2c(nc3ccccc32)c1C#N | 32% (active) | 75 |
| Cc1sc2ncnc(SCC(=O)NC(=O)NCc3ccco3)c2c1C | 47% (inactive) | 14 |
| CCOc1cc(C2CC(=O)c3c(ccc4ccccc34)N2)ccc1O (stereo not given) | 19% (inactive) | 8 |
| Cc1cc(C)nc(NC(=O)CSc2nn(C)c(=S)s2)n1 | 6% (inactive) | 20 |
| COc1cc2c(cc1O)C(Cc1ccc(O)cc1)NCC2 (stereo not given) | 72% (active) | 11 |
| Cc1ccc(N=Cc2ccc(O)cc2O)cc1F | 34% (inactive) | 15 |
| CCC(=O)Nc1ccc(C(=O)Cn2nc(C(=O)O)c3ccccc3c2=O)cc1 | 64% (inactive) | 1 |

| SMILES | inhibition (at 10 µM) | inhibition [1] [%] |
| --- | --- | --- |
| O=S(=O)(NCc1csc(-c2cccnc2)n1)c1cccs1 | 34% (inactive) | 21 |
| C[C@]12CC[C@@H]3c4ccc(O[C@@H]5O[C@H](C(=O)O)[C@@H](O)[C@H](O)[C@H]5O)cc4CC[C@H]3[C@@H]1C[C@@H](O)[C@@H]2O | 52% (inactive) | 15 |
| O=C1OC(c2ccc(O)cc2)(c2ccc(O)cc2)c2ccccc21 | 51% (inactive) | 11 |
| COC(=O)c1ccc(CC(=O)c2ccc(O)cc2O)o1 | 44% (inactive) | 20 |
| O=C(c1cc2c(s1)CCC2)N1CCN(c2ccccc2)CC1 | 52% (inactive) | 7 |
| O=C(c1cc2ncc(Br)cn2n1)N1CCN(C(=O)c2ccco2)CC1 | 62% (active) | 67 |
| CCOC(=O)C1=C(C)NC(=O)NC1c1ccco1 (stereo not given) | 11% (inactive) | 15 |
| Cc1ccnc(NS(=O)(=O)c2ccc(NC(=O)c3cc(-c4ccc(Br)cc4)nc4ccccc34)cc2)n1 | 0% (inactive) | 51 |
| CC(=O)Nc1ccc(N=Cc2nc(-c3ccc(C)cc3)oc2O)cc1 | 68% (inactive) | 56 |
| O=C1C(c2ccnc3ccccc23)=C(O)c2ccccc21 | 60% (inactive) | 18 |
| CCOC(=O)c1c(/N=C/c2ccc(O)cc2O)sc2c1CCC2 | 33% (inactive) | 22 |
| CCn1c(SCC(=O)c2ccc(O)c(O)c2)nnc1-c1ccccc1OC | 58% (inactive) | 3 |
| CCCCCc1nnc(NC(=O)Cc2cccs2)s1 | 18% (inactive) | 5 |
| COc1ccc(-c2nc3ccc([N+](=O)[O-])cc3o2)cc1 | 36% (inactive) | 12 |
| CCN(CC)c1ccc2c(c1)oc(=O)c1c(Cl)cc(=O)oc12 | 33% (inactive) | 18 |
| COc1cc(C(Nc2ccccn2)c2ccc3ccc(C)nc3c2O)cc(OC)c1O (stereo not given) | 0% (inactive) | 20 |
| COc1ccc2c(c1)c1nc3ccccc3nc1n2CCCN1C(=O)c2ccccc2C1=O | 49% (inactive) | 18 |
| O=C(Oc1ccc(-c2cnc3ccccc3n2)cc1)c1ccc(Br)o1 | 72% (active) | 29 |
| Oc1ccccc1N=Nc1nc(-c2ccccc2)c(-c2ccccc2)[nH]1 | 36% (inactive) | 36 |
| O=C(CSc1nc2scc(-c3ccco3)c2c(=O)n1-c1ccccc1)NCC1CCCO1 (stereo not given) | 55% (inactive) | 50 |
| COC(=O)c1ccc(C2Nc3ccc(/C(C)=N/NC(=O)C(OC)c4ccccc4)cc3C3C=CCC32)cc1 (stereo not given) | 22% (inactive) | 40 |
| COc1ccc(NC(=O)CN(c2ccccc2)S(=O)(=O)N(C)C)cc1OC | 40% (inactive) | 15 |

| SMILES | inhibition (at 10 µM) | inhibition [1] [%] |
| --- | --- | --- |
| O=C(O)c1ccc2c(c1)C1C=CCC1C(c1cc3c(cc1Br)OCO3)N2 (stereo not given) | 38% (inactive) | 6 |
| Cc1noc(C)c1COC(=O)c1cc2c3ccccc3n(C)c2s1 | 59% (inactive) | 4 |
| COc1cccc(-n2nnnc2SCC(=O)Nc2ccc(C(C)=O)cc2)c1 | 61% (inactive) | 51 |
| Oc1ccc(-c2nccc(-c3cccs3)n2)cc1 | 28% (inactive) | 14 |
| C/C(N)=C(/C#N)C(=O)CSc1nnc(Nc2cccc(C)c2C)s1 | 39% (inactive) | 7 |
| C/C=C(/C(=C/C)c1ccc(O)cc1)c1ccc(O)cc1 | 55% (active) | 85 |
| CCn1c(SCC(=O)N2CCOCC2)nc2oc3c(Cl)cc(Cl)cc3c(=O)c2c1=O | 56% (inactive) | 1 |
| Fc1ccc2c(c1)[C@H]1OCC[C@H]1[C@@H](c1ccco1)N2 | 37% (inactive) | 1 |
| C/C(N)=C(/C#N)C(=O)CSc1nnc(-c2ccc(OC(F)F)cc2)o1 | 37% (inactive) | 23 |
| O=C(Nc1ccc2nn(-c3ccccc3)nc2c1)c1ccc2c(c1)OCO2 | 27% (inactive) | 14 |
| C/C=C/COC(=O)c1[nH]c2c(c1C)C(=O)CC(c1ccco1)C2 (stereo not given) | 53% (inactive) | 11 |
| CCOC(=O)CN1C(c2ccc(O)cc2)Nc2ccc(Br)cc2C1c1ccccc1 (stereo not given) | 48% (inactive) | 23 |
| COc1cc(NC(=O)c2cccs2)c(C(=O)OCC(=O)NCc2ccco2)cc1OC | 41% (inactive) | 47 |
| CC(Oc1ccc(Cl)cc1Cl)C(=O)Nc1ccc2oc(-c3ccncc3)nc2c1 (stereo not given) | 50% (inactive) | 27 |
| NC(=O)c1c(NC(=O)c2cc3ccccc3o2)sc2c1CCC2 | 18% (inactive) | 54 |
| CCCC1=NN2C(=N)/C(=C\c3ccc(SCc4ccco4)o3)C(=O)N=C2S1 | 13% (inactive) | 17 |
| O=C(NC1CCN(C(=O)N2c3ccccc3Sc3ccccc32)CC1)c1ccccc1Cl | 18% (inactive) | 23 |
| C/C(N)=C(/C#N)C(=O)CSc1nnnn1-c1ccc(C)cc1 | 27% (inactive) | 57 |
| N=C1C(c2nc3ccccc3[nH]2)=C(O)CN1c1ccc(CC(=O)O)cc1 | 26% (inactive) | 21 |
